Experimental findings from PubChem BioAssay are described below.

Assay [1] has as its target ATP-dependent translocase ABCB1 (Homo sapiens) (UniProt P08183). The assay can be described thus: P-glycoprotein substrate transport blockade – cell-based (AID 377; in the data active = fluorescence slope change above about 50%). The following applies: MDR1-expressing cells, fluorescent substrate accumulation slope; stronger effect = higher value; concentration not given here.
In assay [2] the target is 6-phosphogluconate dehydrogenase, decarboxylating (Homo sapiens) (UniProt P52209). The assay can be described thus: inhibition of human phosphogluconate dehydrogenase – biochemical, recombinant enzyme, NADPH absorbance, primary screen (AID 1159550;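 active = at least 20% inhibition of 6-phosphogluconate dehydrogenase activity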). The following applies: recombinant 6PGD, NADPH absorbance 341 nm; at 10 µM; stronger effect = higher value.
Chain of 6-phosphogluconate dehydrogenase, decarboxylating (Homo sapiens) (P52209 whole entry, looked up): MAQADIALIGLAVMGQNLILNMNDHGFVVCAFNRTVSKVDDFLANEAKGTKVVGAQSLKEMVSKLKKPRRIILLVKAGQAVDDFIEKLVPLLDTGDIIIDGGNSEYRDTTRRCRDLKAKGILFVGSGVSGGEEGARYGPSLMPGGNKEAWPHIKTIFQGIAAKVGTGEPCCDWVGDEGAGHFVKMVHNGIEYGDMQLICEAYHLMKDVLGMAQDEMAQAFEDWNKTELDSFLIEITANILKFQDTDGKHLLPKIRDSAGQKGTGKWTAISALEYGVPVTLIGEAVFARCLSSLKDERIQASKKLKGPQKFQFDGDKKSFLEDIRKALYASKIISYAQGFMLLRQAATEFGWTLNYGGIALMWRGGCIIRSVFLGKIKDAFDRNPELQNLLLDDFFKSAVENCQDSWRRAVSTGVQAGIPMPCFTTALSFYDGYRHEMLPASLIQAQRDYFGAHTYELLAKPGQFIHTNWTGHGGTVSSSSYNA
Assay [3] is described as follows: EMT-state selective cytotoxicity in co-culture – imaging, PC-3E GFP, TEM4-18 mCherry, primary screen (AID 1345086;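 active = compounds killing one labelled cell type while sparing the other, by normalised counts and ratio limits, not self-fluorescent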;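 for all read-outs here: cells exposed to compound for 72 h before imaging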;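 for red/green cell ratio (normalised): normalised mesenchymal count divided by normalised epithelial count so high means epithelial killing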). The following applies: PC-3E GFP / TEM4-18 mCherry co-culture, imaging cell counts, at 1 µM; for red/green cell ratio (normalised): actives lie on both sides.
Assay [4] concerns Aerobactin synthetase IucA (Klebsiella pneumoniae hvKP1). Nature of the assay: IucA enzyme inhibition, primary screen, biochemical, Spectrum library (AID 1346200).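 Note: 100% = wells without compound and 0% = wells lacking enzyme.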 As to conditions: malachite green pyrophosphate, A620, at 8 µM, stronger effect = lower value.
Assay [5] concerns the target Mitogen-activated protein kinase 7 (Homo sapiens) (UniProt Q13164). The assay can be described thus: Gal4-ERK5 driven luciferase induction – cell-based, HTS, primary screen (AID 1508626;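 active = luciferase signal above three times the same-plate solvent-only control wells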;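 note: luciferase driven by Gal4-ERK5 fusion binding five Gal4 sites before minimal TATA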). The following applies: HeLa Gal4-ERK5 transactivation, 18 h, at 5 µM, stronger effect = higher value.
Assay [6] can be described thus: blockers of polyQ-driven CASP3 activation – cell-based (AID 1583). As to conditions: polyglutamine-induced caspase-3 activation, cell assay; stronger effect = higher value;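 tested at 10 µM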.
The nature of assay [7]: yeast 75Q aggregation reduction – 75Q-TubU reporter (AID 1593). As to conditions: Yeast 75Q polyglutamine aggregation reporter.
Assay [8] is described as follows: restoration of touch response, mutant HTT neurons – whole organism, C. elegans mechanosensory neurons, N-terminal huntingtin (AID 1599). The following applies: C. elegans polyQ-huntingtin mechanosensory neurons, stronger effect = higher value.
The nature of assay [9]: blockers of cytochrome c efflux from mitochondria – biochemical, purified mitochondria (AID 1603).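 Note: mouse liver mitochondria challenged with calcium chloride; signal normalized to the plate average as 100%.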 The following applies: stronger effect = lower value.
The nature of assay [10]: polyglutamine aggregate formation blockers (AID 1604). As to conditions: polyglutamine-induced protein aggregation inhibition assay; stronger effect = higher value; tested at 2.5 µM.
Assay [11] in a line: glutamate transport activators, MN-1 cells, MN-1 cell line (AID 1612).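 Note: tested at 1 µM final; 0% = mean of DMSO vehicle wells on each plate; positive means more glutamate uptake than control and negative means less.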 As to conditions: MN-1 motor neuron cells, stronger effect = higher value.
A short description of assay [12]: GFP-Q80 aggregate reduction, neuronal-like cells, cell-based, NGF-treated PC12, GFPQ80 (AID 1614).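 Note: lower means fewer inclusions and 0 means no inclusions at all.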 As to conditions: PC12 NGF-treated GFP-polyQ80 inclusion reduction.
Assay [13] is described as follows: 75Q-TubH aggregate inhibition, S. cerevisiae, yeast (AID 1616). The following applies: S. cerevisiae 75Q-TubH polyglutamine aggregation suppression; stronger effect = higher value.
A short description of assay [14]: compounds altering circadian rhythm period length – cell-based, LOPAC library, luminescence reporter (AID 2774).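 Note: values are relative to mean of DMSO wells on each plate.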 The following applies: circadian reporter cells, at 7 µM, actives lie on both sides.
Assay [15] relates to Hepatitis C virus NS3 helicase. Nature of the assay: blockers of NS3h binding to ssDNA – biochemical, fluorescence polarization, LOPAC1280 library, primary screen (AID 687035; in the data active = inhibition above about 37%). As to conditions: Purified HCV NS3 helicase, Cy5-dT15 ssDNA binding fluorescence polarization; stronger effect = higher value; concentration not given here. A general note: Fluorescence polarisation rises when a labelled molecule tumbles more slowly, as on binding a larger partner.

A short description of assay [16]: compounds altering Cy5-DNA-NS3h complex signal – biochemical, LOPAC1280, artefact control for HCV NS3 helicase inhibitor project (AID 687037). As to conditions: Cy5-DNA-NS3h complex fluorescence interference counterscreen. Background: The purpose of a counterscreen is to sort out artefacts and off-target activity.
Assay [17] deals with Aerobactin synthetase IucA (Klebsiella pneumoniae). The assay can be described thus: inhibition of K. pneumoniae IucA enzyme – biochemical, Tocris library, absorbance (AID 1345561).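 Note: 100% = enzyme without compound and 0% = no enzyme.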 The following applies: purified IucA enzyme assay, absorbance (OD) read-out; stronger effect = lower value;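 tested at 8 µM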.
Assay [18] deals with Aerobactin synthetase IucA (Klebsiella pneumoniae, hypervirulent). The assay can be described thus: biochemical IucA inhibition screen of LOPAC library by absorbance (AID 1346212).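 Note: 100% = no compound wells and 0% = no enzyme wells.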 The following applies: IucA enzyme assay, absorbance (OD) readout; stronger effect = lower value;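 tested at 8 µM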.
Assay [19] can be described thus: viability loss with induced miR-34 in A549 – imaging, A549 dox-inducible miR-34, nuclei and caspase counts, primary screen (AID 1347080;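 active = compounds whose cell count with miR-34 switched on is under 0.7 times the count with it off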). The following applies: A549 miR-34 inducible, Hoechst nuclei count, 48 h.
Assay [20] in a line: blockers of cellular phospholipid synthesis – cell-based, LOPAC library, screen 4, primary screen (AID 1347384). As to conditions: animal cells, phospholipid biosynthesis inhibition screen; at 10 µM.
Assay [21] in a line: galactose survival enhancers in mitochondrial complex I cybrids – cell-based, galactose medium, ATP luminescence, primary screen (AID 1645843;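 active = z-score of at least 1.8 in each of two replicates, scored against plate mean and spread of sample wells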;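 note: positive z means more ATP and so rescue of galactose-driven cybrid death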). The following applies: complex I mutant cybrid cells, 72 h, stronger effect = higher value.
Assay [22] can be described thus: P. berghei load reduction in hepatocytes – cell-based, HepG2, luciferase luminescence, HepG2 viability, primary screen (AID 624349; in the data active = parasite load remaining mostly below about 12%, no sharp cut-off; inactive = mostly above about 10%;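 note: 100% = mean of DMSO negative control wells on the same plate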). As to conditions: P. berghei liver stage in HepG2, luciferase luminescence, concentration not given here; parasite load remaining: stronger effect = lower value; viability: measured here: HepG2 viability without parasites.
Assay [23] has as its target NAD(+) hydrolase SARM1 (Homo sapiens) (UniProt Q6SZW1). The assay can be described thus: blocking NAD cleavage by SARM1 SAM-TIR – cell lysate, NAD-Glo luminescence (AID 1508614;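 active = compound whose remaining NAD level is above about 45 nM, limit read from the data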;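 note: higher remaining NAD means stronger inhibition of SARM1 NADase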). The following applies: SAM-TIR HEK293T lysate NADase, at 1 µM, stronger effect = higher value.
Where [24] appears, read: measured here: epithelial PC-3E GFP cell survival.
[25] abbreviates: measured here: mesenchymal TEM4-18 mCherry cell survival.
[26] abbreviates: measured here: relative caspase fold change +Dox/-Dox.
Where [27] appears, read: measured here: total cells with miR-34 induction, stronger effect = lower value.
[28] abbreviates: measured here: total cells without miR-34 induction.

Structures are written as SMILES. “And” between values parts separate entries of the source, which are not always exact repeats. Equal values may be shown once. Inconclusive results are not listed. For some assays here: Results with a measured potency or affinity are listed apart. The source made the active and inactive calls. Unless noted, the rule behind the calls is not given here.

Chain of Mitogen-activated protein kinase 7 (Homo sapiens) (Q13164 whole entry, looked up, the tested form may be a part): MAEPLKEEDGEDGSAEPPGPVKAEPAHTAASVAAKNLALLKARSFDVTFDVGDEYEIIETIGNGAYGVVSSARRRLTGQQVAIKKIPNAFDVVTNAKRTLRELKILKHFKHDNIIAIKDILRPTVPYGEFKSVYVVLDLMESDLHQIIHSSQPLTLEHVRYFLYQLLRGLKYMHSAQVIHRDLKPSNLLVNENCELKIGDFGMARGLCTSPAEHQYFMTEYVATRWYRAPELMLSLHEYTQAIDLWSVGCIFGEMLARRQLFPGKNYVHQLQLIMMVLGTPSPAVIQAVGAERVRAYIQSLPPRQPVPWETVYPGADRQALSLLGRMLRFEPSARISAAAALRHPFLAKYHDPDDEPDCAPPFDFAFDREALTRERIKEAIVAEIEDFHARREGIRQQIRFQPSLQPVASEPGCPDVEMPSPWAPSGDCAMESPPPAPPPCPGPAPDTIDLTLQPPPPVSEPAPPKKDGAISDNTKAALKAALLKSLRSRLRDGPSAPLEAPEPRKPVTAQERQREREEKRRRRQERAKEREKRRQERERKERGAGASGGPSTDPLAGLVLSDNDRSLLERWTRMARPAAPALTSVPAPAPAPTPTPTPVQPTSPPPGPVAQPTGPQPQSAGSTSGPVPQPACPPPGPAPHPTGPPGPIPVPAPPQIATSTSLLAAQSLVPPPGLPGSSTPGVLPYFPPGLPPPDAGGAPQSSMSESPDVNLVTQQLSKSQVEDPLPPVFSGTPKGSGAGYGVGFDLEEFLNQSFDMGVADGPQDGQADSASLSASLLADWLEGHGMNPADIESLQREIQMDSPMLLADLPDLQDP
Chain of ATP-dependent translocase ABCB1 (Homo sapiens) (P08183 whole entry, looked up): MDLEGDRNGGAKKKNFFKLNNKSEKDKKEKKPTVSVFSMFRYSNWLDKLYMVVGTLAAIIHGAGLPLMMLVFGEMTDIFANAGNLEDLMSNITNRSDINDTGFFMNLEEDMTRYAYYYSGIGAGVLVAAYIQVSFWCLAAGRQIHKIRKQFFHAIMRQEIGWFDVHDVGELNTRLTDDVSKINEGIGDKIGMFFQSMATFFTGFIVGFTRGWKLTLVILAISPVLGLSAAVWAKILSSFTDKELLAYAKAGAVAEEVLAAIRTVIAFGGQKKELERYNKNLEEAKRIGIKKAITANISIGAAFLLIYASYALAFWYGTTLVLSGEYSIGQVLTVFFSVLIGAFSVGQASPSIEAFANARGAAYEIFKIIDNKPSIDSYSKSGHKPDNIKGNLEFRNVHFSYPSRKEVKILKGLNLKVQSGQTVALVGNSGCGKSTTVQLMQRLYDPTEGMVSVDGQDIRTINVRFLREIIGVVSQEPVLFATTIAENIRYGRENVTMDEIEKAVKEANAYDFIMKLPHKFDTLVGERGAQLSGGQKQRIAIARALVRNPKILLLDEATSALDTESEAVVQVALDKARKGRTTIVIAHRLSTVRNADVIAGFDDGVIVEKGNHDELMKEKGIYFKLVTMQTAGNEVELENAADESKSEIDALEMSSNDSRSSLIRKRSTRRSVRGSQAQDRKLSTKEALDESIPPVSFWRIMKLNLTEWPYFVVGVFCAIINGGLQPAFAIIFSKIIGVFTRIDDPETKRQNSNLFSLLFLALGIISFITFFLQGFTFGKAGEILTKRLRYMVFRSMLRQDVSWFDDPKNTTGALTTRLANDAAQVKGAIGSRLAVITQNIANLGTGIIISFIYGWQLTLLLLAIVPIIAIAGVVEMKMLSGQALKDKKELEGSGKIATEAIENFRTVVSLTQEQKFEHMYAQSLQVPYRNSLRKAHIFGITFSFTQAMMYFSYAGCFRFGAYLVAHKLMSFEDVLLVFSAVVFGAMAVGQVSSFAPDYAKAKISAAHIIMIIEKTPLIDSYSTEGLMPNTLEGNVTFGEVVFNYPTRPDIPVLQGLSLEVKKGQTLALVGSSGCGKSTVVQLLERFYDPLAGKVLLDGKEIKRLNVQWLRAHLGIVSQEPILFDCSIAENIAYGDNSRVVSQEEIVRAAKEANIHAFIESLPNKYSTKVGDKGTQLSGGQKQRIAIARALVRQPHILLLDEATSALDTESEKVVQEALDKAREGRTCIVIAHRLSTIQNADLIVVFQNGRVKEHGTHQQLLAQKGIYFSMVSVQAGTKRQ
Chain of NAD(+) hydrolase SARM1 (Homo sapiens) (Q6SZW1 whole entry, looked up): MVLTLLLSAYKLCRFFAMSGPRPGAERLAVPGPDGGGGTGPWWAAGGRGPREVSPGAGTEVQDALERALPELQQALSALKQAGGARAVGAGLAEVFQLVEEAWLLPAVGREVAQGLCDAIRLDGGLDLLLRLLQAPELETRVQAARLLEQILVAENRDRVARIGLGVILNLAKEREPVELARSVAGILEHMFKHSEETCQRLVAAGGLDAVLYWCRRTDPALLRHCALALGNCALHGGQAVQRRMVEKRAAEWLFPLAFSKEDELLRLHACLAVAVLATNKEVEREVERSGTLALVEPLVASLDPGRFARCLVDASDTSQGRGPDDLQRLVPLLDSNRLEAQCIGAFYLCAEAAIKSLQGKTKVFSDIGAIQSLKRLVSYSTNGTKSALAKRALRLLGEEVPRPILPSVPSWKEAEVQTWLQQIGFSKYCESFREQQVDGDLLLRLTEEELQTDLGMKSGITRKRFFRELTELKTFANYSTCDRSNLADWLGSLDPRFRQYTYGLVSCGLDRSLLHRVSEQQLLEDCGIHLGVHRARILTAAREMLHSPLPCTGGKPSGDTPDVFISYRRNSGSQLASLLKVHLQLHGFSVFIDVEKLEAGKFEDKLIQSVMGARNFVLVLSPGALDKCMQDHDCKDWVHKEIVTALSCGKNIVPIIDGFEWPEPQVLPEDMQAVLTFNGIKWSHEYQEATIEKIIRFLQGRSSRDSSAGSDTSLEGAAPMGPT

What is called inhibition is the relative decrease from the control value, in per cent. Take `c1ccc2c(c1)[nH]c1cnccc12`: the fluorescence slope change in assay [1] was 73% (active). The inhibition in assay [2] is 1.67% (inactive). The red/green cell ratio (normalised) in assay [3] was 1 (inactive). Also, the normalised cell number in [3] (setting [24]) and in assay [3] (setting [25]) was 0.91 in each case. Moreover, in assay [4], the activity remaining is 105% (inactive). In addition, the luciferase signal in [5] was 44 AU (inactive).

A word on the remaining activity: it is the activity still measured, relative to the control. Take `O=[N+]([O-])c1cc(O)c(O)c([N+](=O)[O-])c1`: the inhibition was -6.91% in assay [6], 1% (inactive) in assay [15] and -7.64% (inactive) in assay [2]. Further, the score in [7] amounted to 1.27. The compound also yielded a rescue above control in assay [8] of -7.14. Besides, the cytochrome c release ratio in assay [9] was found to be 0.96. Besides, in assay [10], the inhibition of aggregation was 80.3%. The glutamate uptake change in assay [11] is -10%. For the same compound, in assay [12], the inclusion score was found to be 2. Moreover, the aggregation suppression score in assay [13] came to 1.02. For the same compound, the period change in [14] was 0.035 h (inactive). Moreover, the fluorescence ratio (interference) in [16] is 1 (inactive). Moreover, the remaining activity in assay [17] was 95.2% (inactive); in assay [18] it was 97% (inactive). In addition, the activity remaining in [4] was 110% (inactive). The fold change was 1.02 (inactive) and 0.929 (inactive) in assay [19] (stronger effect = lower value); 1.32 and 0.849 in [19] (setting [26]). Also, the cell count in assay [19] (setting [27]) is 9880 and 8690; in assay [19] (setting [28]), 9680 and 9350. The compound was called inactive in assay [20]. Besides, the z-score in assay [21] is 0.815 (inactive) and 1.17 (inactive).

As a reminder, the viability is a read-out of living cells in per cent, often relative to untreated cells. Take `CCCCOC(=O)c1ccccc1C(=O)OCCCC`: the parasite load remaining in assay [22] is 68.9% (inactive). This compound returned a viability in assay [22] of 91.7%. In addition, the inhibition in assay [2] was 4.37% (inactive). In [3], the red/green cell ratio (normalised) was 1.22 (inactive). For the same compound, the normalised cell number stood at 0.78 in assay [3] (setting [24]) and 0.95 in assay [3] (setting [25]). For the same compound, the fold change in [19] (stronger effect = lower value) was 0.891 (inactive); in assay [19] (setting [26]), 1.43. The cell count in assay [19] (setting [27]) turned out to be 10600; in assay [19] (setting [28]), 11900. The remaining NAD in assay [23] was 10 nM (inactive). Also, in assay [5], the luciferase signal was 76 AU (inactive).

`N#C/C(=C\c1ccc(O)cc1)C(=O)O`: the figures for the inhibition in assay [6] and in assay [2] were -8.72% and 0.31% (inactive), respectively. Also, in [7], the score was determined as 1.56. The rescue above control in assay [8] was -7.23. Besides, the cytochrome c release ratio in assay [9] amounted to 0.76. In addition, in assay [10], the inhibition of aggregation is -4.76%. In addition, the glutamate uptake change in assay [11] amounted to 12%. The same compound came in with an inclusion score in assay [12] of 2. Moreover, the aggregation suppression score in [13] was 1.17. Also, the red/green cell ratio (normalised) in assay [3] was 0.79 (inactive). For the same compound, the normalised cell number worked out at 1.25 in [3] (setting [24]) and 0.99 in assay [3] (setting [25]). Also, the luciferase signal in [5] was 144 AU (inactive).

As to `COc1nc(NC(C)C)nc(NC(C)C)n1`, the inhibition in assay [2] was -20.6% (inactive). The activity remaining in assay [4] was 117% (inactive).

On to `CC(C)(O)[C@@H]1[C@H]2OC(=O)[C@@H]1[C@]1(O)C[C@H]3O[C@]34C(=O)O[C@H]2[C@]14C`, for which the inhibition in [6] is -16.4%; in [2], 6.64% (inactive). This compound also registered a score in assay [7] of 1.49. The same compound yielded a rescue above control in assay [8] of 8.41. In addition, the cytochrome c release ratio in assay [9] was 0.87. Moreover, the inhibition of aggregation in [10] amounted to 51%. Also, the glutamate uptake change in [11] is 14.8%. For the same compound, in assay [12], the inclusion score came to 2. Further, the aggregation suppression score in assay [13] amounted to 1.53. The parasite load remaining in assay [22] is 79% (inactive). The compound further gave a viability in assay [22] of 91.4%. For the same compound, the red/green cell ratio (normalised) in [3] is 0.89 (inactive). Moreover, the normalised cell number was 1.1 in assay [3] (setting [24]) and 0.99 in assay [3] (setting [25]). For the same compound, the activity remaining in assay [4] was 107% (inactive). In addition, the luciferase signal in assay [5] is 84 AU (inactive).
